Data on 40 compounds can be found in PubChem BioAssay (NCI).

Compounds without any hit were thinned out: in the full panel of roughly 83,000, 20% have a hit.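 In brief: 96-well plates, 48 h treatment, single concentration, percent growth endpoint.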 Calls of active or inactive are those of the source. Rule for the calls: active = growth percent below 10; inactive = the rest.

The test system of this assay is SK-MEL-5 melanoma. Put plainly: NCI-60 one-dose screen, 48 h (100 = growth as untreated, 0 = no growth, -100 = all killed). As to conditions: 10 µM.
In the case of `COc1ccc(/C=C2\CCCC3=C2NC(N)=NC3c2ccc(OC)cc2)cc1` (stereo not given), the growth was 56.2% (inactive). As for `CN(C)CCCOc1cccc(NC2=C(Cl)C(=O)C(Nc3cccc(OCCCN(C)C)c3)=C(Cl)C2=O)c1`, the figure is -96.5% (active); as for `N#CC1=C(N)Oc2cc(N)ccc2C1c1cccnc1` (stereo not given), 99.3% (inactive). As for `COc1cc(/C=C/c2cc(/C=C/c3ccc(O)c(OC)c3)n(C(=O)Nc3ccc(C)cc3)n2)ccc1O`, the figure is 1.16% (active); as for `Cc1ccc(-n2nnnc2N)c(C)c1`, 115% (inactive). For `CCCCN(CCCC)C(=O)[C@H](CC)[C@@H]1CC[C@@H](C)[C@@H]([C@H](C)[C@@H](O)[C@@H](C)C(=O)[C@H](CC)C2O[C@]3(C=C[C@@H](O)[C@]4(CC[C@@](C)([C@H]5CC[C@](O)(CC)[C@H](C)O5)O4)O3)[C@H](C)C[C@@H]2C)O1` (stereo not given in full) the value was -92% (active); for `COc1ccc2c(c1)C(=O)/C(=C/c1ccc([N+](=O)[O-])o1)O2`, -91.3% (active); for `Cc1ccc(S(=O)(=O)N(C)CCCCCC(=O)O)cc1`, 105% (inactive).

For the compound `NC1=NC(c2ccc(Cl)cc2)C2=C(N1)/C(=C/c1ccc(Cl)cc1)CCC2` (stereo not given), the growth was 87.5% (inactive). As for `S=C(NCc1ccccc1)NCc1ccccc1`, the figure is 98.3% (inactive); as for `COc1cc2cc(Oc3ccc(NC(=O)c4ccccc4)cc3)c(C)nc2cc1OC`, 80.2% (inactive).

Consider `Cc1c(Cl)cccc1NC(=O)CN1CCOCC1`, for which the growth is 101% (inactive). For `C=CCN(CC=C)C(=O)[C@H](CC)[C@@H]1CC[C@@H](C)[C@@H]([C@H](C)[C@@H](O)[C@@H](C)C(=O)[C@H](CC)C2O[C@]3(C=CC(=O)[C@]4(CC[C@@](C)([C@H]5CC[C@](O)(CC)[C@H](C)O5)O4)O3)[C@H](C)C[C@@H]2C)O1` (stereo not given in full) the value was -12.3% (active); for `CCN1CCN(CCC(=O)Nc2cccc(-n3cc(-c4ccncc4)c(-c4ccc(Cl)c(OC)c4)n3)c2)CC1`, -3.03% (active); for `Nc1ccn(Cc2nnc(CCC(=O)c3nc4ccccc4[nH]3)o2)c(=O)n1`, 68.9% (inactive). For `Cc1ccc2nc(Cl)c(-c3nc4ccccc4o3)cc2c1` the value was 88.7% (inactive); for `C/C=C/CSC(C)(C)C(=O)NC`, 101% (inactive). For `COc1cc2c(Nc3ccc(S(N)(=O)=O)cc3)ncnc2c(OC)c1OC` the value was 91.4% (inactive). Consider `CC(=O)OC1C=CC(OC(C)=O)O1` (stereo not given), for which the growth was 104% (inactive).

As for `CC(=O)C1N=NCC1c1ccccc1` (stereo not given), the growth is 98.4% (inactive). Turning to `O=C(CN(C1CCCCC1)C1CCCCC1)Nc1ccc(S(=O)(=O)c2ccc(NC(=O)CN(C3CCCCC3)C3CCCCC3)cc2)cc1`, the growth is -76.5% (active). As for `Cc1c[nH]c(=O)n(Cc2nnc(CCC(=O)c3nc4ccccc4[nH]3)o2)c1=O`, the figure is 13.2% (inactive); as for `O=C(CCn1cnc2c(cc(-c3ccccc3)n2-c2ccccc2)c1=O)Nc1ccc(F)cc1`, 77.5% (inactive).

As for `CN(C)CCOc1cccc(NC2=C(Cl)C(=O)C(Nc3cccc(OCCN(C)C)c3)=C(Cl)C2=O)c1`, the growth was -95.2% (active). For `CN1CCN(CCC(=O)Nc2cccc(-n3cc(-c4ccncc4)c(-c4ccc(Cl)c(O)c4)n3)c2)CC1` the value was 24.2% (inactive); for `CC(=O)Nc1ccc(CC[C@H]2CCC/C=C/[C@@H]3C[C@H](O)C[C@H]3[C@H](O)/C=C/C(=O)O2)cc1`, -88.6% (active); for `CN(C)CCN(Cc1ccccc1)c1ccc2ccccc2n1`, 91.7% (inactive). Regarding `C/C(=N\O)c1ccc(NC(=O)CSc2nnc(-c3ccccc3)n2-c2ccccc2)cc1`, the growth was 48.6% (inactive). For the compound `CCC(CC)n1c(C)cc(=O)n1C(CC)CC`, the growth was 98.4% (inactive). As for `CC[C@@H](C(=O)[C@H](C)[C@H](O)[C@@H](C)[C@H]1O[C@H]([C@@H](CC)C(=O)O)CC[C@H]1C)C1O[C@]2(C=C[C@@H](O)[C@]3(CC[C@@](C)([C@H]4CC[C@](O)(CC)[C@H](C)O4)O3)O2)[C@H](C)C[C@@H]1C` (stereo not given in full), the figure is -99.2% (active); as for `O=C(O)c1cc([N+](=O)[O-])ccc1Oc1ccccc1`, 84.6% (inactive).

In the case of `O=[N+]([O-])c1cccc(/C=N/NC(=S)NC23CC4CC(CC(C4)C2)C3)c1`, the growth is 85.7% (inactive).

With `COc1cc(C(=O)n2nc(-c3cc(OC)c(OC)c(OC)c3)nc2N)cc(OC)c1OC`, the growth is 94.5% (inactive). As for `COc1ccc(-c2n[nH]nc2-c2cc(OC)c(OC)c(OC)c2)cc1`, the figure is -53.9% (active); as for `C=CCN(CC=C)C(=O)[C@H](CC)[C@@H]1CC[C@@H](C)[C@@H]([C@H](C)[C@@H](O)[C@@H](C)C(=O)[C@H](CC)C2O[C@]3(C=C[C@@H](O)[C@]4(CC[C@@](C)([C@H]5CC[C@](O)(CC)[C@H](C)O5)O4)O3)[C@H](C)C[C@@H]2C)O1` (stereo not given in full), -85.2% (active). For `O=C(Nc1cccc2c1CCCC2)c1cc2ccccc2cc1O` the value was -37.8% (active); for `O=C1/C=C/[C@@H](O)[C@@H]2C[C@@H](O)C[C@H]2/C=C/CCC[C@H](CCc2ccc(NC(=S)Nc3ccc4c(c3)C(=O)OC43c4ccc(O)cc4Oc4cc(O)ccc43)cc2)O1`, -87.2% (active). In the case of `COc1cc(/C=C/c2cc(/C=C/c3ccc(O)c(OC)c3)nc(N)n2)ccc1O`, the growth is -18.4% (active). For `CC(=O)Oc1cc(OC(C)=O)c2ccccc2c1OC(C)=O` the value was 60.9% (inactive). `CCOc1ccccc1/C=N\N=C\c1ccccc1O`: the growth was 95.5% (inactive).
